Source: PubChem BioAssay (NCATS)
Results filed as inconclusive are left out. Where a call stands in place of a potency, no number is given. Activity calls are given as the source filed them. Unless noted, the call rests on the fitted dose curve; in most records, active means well fitted curve in the direction sought with a large enough effect; inconclusive means small, poorly fitted or top-dose-only effect, or another doubt; inactive means no such curve, though single readings can be large; an effect the other way counts as inactive or inconclusive.

What was measured:
[1] = molecular target: Cytochrome P450 1A2 (Homo sapiens) (UniProt P05177); experiment: p450-cyp1a2 (AID 410; calls by dose curve; further: potency means the concentration at half of the fitted maximal effect)
Cytochrome P450 1A2 (Homo sapiens), sequence (P05177 whole entry, looked up): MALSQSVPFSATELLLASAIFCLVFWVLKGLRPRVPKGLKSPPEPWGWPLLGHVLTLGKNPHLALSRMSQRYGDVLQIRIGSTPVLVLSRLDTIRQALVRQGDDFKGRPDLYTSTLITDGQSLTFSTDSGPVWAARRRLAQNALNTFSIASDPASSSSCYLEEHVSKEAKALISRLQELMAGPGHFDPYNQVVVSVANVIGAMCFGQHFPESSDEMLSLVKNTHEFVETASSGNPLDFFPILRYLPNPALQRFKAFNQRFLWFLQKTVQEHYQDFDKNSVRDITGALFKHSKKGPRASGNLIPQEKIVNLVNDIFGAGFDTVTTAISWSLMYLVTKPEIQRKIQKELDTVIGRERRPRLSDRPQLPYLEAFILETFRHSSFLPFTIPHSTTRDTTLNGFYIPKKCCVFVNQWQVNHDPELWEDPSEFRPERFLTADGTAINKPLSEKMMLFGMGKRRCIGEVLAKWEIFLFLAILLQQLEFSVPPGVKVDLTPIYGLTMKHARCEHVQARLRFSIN
Summary of the method: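 Luminescent demethylation readout: Luciferin-ME (100uM, equal to Km) turned over by 20nM CYP1A2 for 60 min at room temperature after NADPH regeneration addition, following 10 min compound preincubation. Normalization used 57 uM furafylline as full inhibition.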

[2] = molecular target: Mitogen-activated protein kinase 10 (Mus musculus) (UniProt Q61831); experiment: JNK3 AlphaScreen Assay (AID 530; active means well fitted curve in either direction with a large enough effect, not every such curve was filed as active;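 further: kinase came from lysate of stimulated human HepG2 cells; signal reports phosphorylation of biotinylated GST-cJun 1-79 at Ser73 with 10 µM ATP; series mostly up to about 57 µM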)
Summary of the method: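 Phosphorylation of biotinylated GST-cJun(1-79) at Ser73 is measured by AlphaScreen proximity luminescence. Enzyme is JNK3 in HepG2 lysates activated with interleukin-1beta and tumor necrosis factor alpha; ATP is 10 uM final.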

[3] = molecular target: Cytochrome P450 3A4 (Homo sapiens) (UniProt P08684); experiment: qHTS Assay for Activators of Cytochrome P450 3A4 (AID 885); further: nearly all actives have a fitted effect of over 65% in size
Cytochrome P450 3A4 (Homo sapiens), sequence (P08684 whole entry, looked up): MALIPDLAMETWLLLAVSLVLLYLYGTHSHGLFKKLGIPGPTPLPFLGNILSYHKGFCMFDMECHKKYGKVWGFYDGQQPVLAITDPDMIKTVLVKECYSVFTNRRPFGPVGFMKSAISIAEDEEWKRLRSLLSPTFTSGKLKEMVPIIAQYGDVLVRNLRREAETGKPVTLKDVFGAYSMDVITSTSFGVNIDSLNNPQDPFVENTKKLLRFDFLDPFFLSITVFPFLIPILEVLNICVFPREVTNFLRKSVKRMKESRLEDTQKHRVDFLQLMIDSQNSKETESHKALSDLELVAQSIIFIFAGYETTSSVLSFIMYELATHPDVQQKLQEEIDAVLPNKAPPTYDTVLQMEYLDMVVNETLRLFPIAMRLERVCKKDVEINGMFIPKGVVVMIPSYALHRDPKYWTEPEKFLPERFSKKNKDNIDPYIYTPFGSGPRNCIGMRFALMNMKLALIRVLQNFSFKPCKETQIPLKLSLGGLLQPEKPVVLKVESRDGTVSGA
Summary of the method: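 Activators are scored by enhanced luminescence from CYP3A4 conversion of luciferin-PPXE (25uM, equal to KM) to luciferin, after 60 min at RT with an NADPH-regenerating system.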

[4] = molecular target: Cytochrome P450 2D6 (Homo sapiens) (UniProt P10635); experiment: qHTS Assay for Inhibitors and Substrates of Cytochrome P450 2D6 (AID 891); further: potency means the concentration at half of the fitted maximal effect; nearly all actives have a fitted effect of over 60% in size
Cytochrome P450 2D6 (Homo sapiens), sequence (P10635 whole entry, looked up): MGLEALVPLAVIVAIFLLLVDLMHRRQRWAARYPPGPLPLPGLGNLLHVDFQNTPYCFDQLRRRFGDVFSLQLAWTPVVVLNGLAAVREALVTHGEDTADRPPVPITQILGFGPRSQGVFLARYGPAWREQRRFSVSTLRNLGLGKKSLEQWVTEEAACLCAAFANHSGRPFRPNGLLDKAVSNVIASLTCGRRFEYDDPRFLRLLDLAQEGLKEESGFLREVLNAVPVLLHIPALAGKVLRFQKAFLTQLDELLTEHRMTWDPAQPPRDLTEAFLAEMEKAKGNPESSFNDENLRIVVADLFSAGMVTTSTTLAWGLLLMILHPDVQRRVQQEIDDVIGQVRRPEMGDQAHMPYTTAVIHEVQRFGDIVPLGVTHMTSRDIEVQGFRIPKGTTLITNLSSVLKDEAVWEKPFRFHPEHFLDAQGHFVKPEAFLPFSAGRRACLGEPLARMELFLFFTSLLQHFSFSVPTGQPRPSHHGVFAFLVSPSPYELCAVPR
Summary of the method: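 Luminescent read-out of luciferin formed by 5 nM human CYP2D6 demethylating 30 uM Luciferin-ME EGE (Km level) over 60 min at room temperature after NADPH regeneration addition. Data normalized to full inhibition by 1.43 uM quinidine.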

[5] = molecular target: Cytochrome P450 2C9 (Homo sapiens) (UniProt P11712); experiment: qHTS Assay for Inhibitors and Substrates of Cytochrome P450 2C9 (AID 883); further: potency means the concentration at half of the fitted maximal effect; nearly all actives have a fitted effect of over 60% in size
Cytochrome P450 2C9 (Homo sapiens), sequence (P11712 whole entry, looked up): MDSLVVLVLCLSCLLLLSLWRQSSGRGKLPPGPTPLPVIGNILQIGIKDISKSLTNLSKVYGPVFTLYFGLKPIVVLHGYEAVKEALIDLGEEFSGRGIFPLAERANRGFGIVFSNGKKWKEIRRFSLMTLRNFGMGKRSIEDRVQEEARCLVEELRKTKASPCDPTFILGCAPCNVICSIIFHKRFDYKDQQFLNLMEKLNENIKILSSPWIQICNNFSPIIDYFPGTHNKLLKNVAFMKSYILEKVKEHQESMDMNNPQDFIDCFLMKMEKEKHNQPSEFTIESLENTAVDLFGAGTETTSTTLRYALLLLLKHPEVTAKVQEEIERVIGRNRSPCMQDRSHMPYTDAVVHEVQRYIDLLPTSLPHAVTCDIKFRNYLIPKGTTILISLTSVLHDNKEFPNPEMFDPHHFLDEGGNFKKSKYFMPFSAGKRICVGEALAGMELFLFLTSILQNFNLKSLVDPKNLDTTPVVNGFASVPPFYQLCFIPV
Summary of the method: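 A luminogenic readout tracked human CYP2C9 (10nM) converting deoxyluciferin (100uM, at KM) in 25mM KPO4 during 60 min at 37C with regenerated NADPH. Values normalized to 57uM sulphaphenazole as complete inhibition.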

[6] = molecular target: Cytochrome P450 2C19 (Homo sapiens) (UniProt P33261); experiment: qHTS Assay for Inhibitors and Substrates of Cytochrome P450 2C19 (AID 899); further: potency means the concentration at half of the fitted maximal effect; nearly all actives have a fitted effect of over 60% in size
Cytochrome P450 2C19 (Homo sapiens), sequence (P33261 whole entry, looked up): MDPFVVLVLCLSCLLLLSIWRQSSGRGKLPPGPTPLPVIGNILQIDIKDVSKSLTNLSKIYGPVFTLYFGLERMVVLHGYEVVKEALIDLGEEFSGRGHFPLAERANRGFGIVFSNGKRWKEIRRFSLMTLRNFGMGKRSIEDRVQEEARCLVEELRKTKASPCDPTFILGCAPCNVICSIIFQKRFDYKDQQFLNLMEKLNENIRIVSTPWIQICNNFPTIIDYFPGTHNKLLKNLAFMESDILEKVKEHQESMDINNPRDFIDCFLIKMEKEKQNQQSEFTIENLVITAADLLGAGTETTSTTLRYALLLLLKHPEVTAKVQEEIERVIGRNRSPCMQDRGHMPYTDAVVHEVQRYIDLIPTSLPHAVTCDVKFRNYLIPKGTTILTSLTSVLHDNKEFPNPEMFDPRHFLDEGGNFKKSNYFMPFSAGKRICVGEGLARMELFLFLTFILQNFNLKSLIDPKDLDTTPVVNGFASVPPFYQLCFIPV
Summary of the method: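 NADPH-dependent conversion of Luciferin-H EGE (10uM, at KM) by 5nM enzyme in 50mM KPO4, 60 min at 37C following 10 min compound preincubation. Stopped with luciferin detection buffer; luminescence read after 20 min.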

[7] = molecular target: 3',5'-cyclic-AMP phosphodiesterase 4B (Homo sapiens) (UniProt Q07343); experiment: qHTS Assay for Inhibitors of PDE-IV (AID 607; active means well fitted activation curve with a large enough effect in the main read-out, with a control signal flat, not every such curve was filed as active)
3',5'-cyclic-AMP phosphodiesterase 4B (Homo sapiens), sequence (Q07343 whole entry, looked up): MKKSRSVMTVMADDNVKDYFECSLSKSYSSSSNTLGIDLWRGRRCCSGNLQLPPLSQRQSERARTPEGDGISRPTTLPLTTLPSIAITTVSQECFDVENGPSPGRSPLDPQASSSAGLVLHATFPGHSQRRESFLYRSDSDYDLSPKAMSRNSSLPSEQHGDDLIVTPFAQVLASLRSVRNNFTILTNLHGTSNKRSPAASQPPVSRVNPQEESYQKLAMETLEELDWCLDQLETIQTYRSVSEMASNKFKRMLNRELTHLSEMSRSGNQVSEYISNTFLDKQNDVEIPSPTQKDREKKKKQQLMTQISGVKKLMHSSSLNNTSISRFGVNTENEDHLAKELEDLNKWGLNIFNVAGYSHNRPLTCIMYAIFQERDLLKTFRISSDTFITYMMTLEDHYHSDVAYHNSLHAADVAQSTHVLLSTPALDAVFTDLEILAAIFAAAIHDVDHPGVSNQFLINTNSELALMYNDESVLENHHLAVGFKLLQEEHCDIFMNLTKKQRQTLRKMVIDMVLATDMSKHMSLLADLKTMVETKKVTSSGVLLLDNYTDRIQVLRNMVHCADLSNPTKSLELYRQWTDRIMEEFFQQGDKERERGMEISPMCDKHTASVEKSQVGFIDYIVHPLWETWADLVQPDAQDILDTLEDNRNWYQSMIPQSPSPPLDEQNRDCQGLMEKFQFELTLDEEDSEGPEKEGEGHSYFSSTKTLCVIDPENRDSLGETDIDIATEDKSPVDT
Summary of the method: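 The readout is membrane depolarisation from a cAMP-sensing CNG channel, detected with a potential dye at ex 535/em 590. Cells were HEK293-derived (endogenous PDE-IV) at 1000 cells/well, titrated up to 22.9 uM final.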

SMILES	Potency [1]	Potency [2]	Potency [3]	Potency [4]	Potency [5]	Potency [6]	Potency [7]
CC[C@H]1C2=C3C(CC[C@H]4C(OCc5ccc(F)cc5C(F)(F)F)OC[C@](C)([C@@H]34)N(C(=O)OC(C)(C)C)C2)C(COC(C)=O)C1COC(C)=O (some centres not stated)	inactive	inactive	inactive	–	–	–	–
CCC[C@@H]1C[C@@]1(CCC)C(NC(=O)c1ccccc1)c1cccc(Cl)c1 (some centres not stated)	inactive	inactive	inactive	3.16 µM (active)	–	–	–
COC(=O)[C@@]1(Cc2ccc(F)cc2)[C@H]2c3cc(C(=O)N4CCCC4)n(Cc4ccc(C)c(F)c4F)c3C[C@H]2CN1C(=O)c1ccccc1	inactive	inactive	inactive	–	–	–	–
CCC/C=C(\CCC)C(NS(=O)(=O)c1ccc(C(F)(F)F)cc1)c1ccc(C(=O)OC)cc1 (configuration not stated)	inactive	–	inactive	–	3.16 µM (active)	2.51 µM (active)	–
CCC/C=C(\CCC)C(NS(=O)(=O)c1ccc(C(F)(F)F)cc1)c1ccccc1 (configuration not stated)	7.94 µM (active)	–	inactive	–	–	0.398 µM (active)	inactive
CCC/C=C(\CCC)C(NC(=O)c1ccc(C(F)(F)F)cc1)c1ccccc1 (configuration not stated)	25.1 µM (active)	–	inactive	7.94 µM (active)	–	–	inactive
